Results on 16 compounds are retold here after PubChem BioAssay (NCATS).

Each structure is given as a SMILES string. Results filed as inconclusive are left out. Active and inactive are the calls of the source. The call rests on the fitted dose curve; in most records, active means well fitted inhibition curve with a large enough effect; inconclusive means small, poorly fitted or top-dose-only effect; inactive means flat fitted curve, though single readings scatter.

The nature of this assay: High Content Imaging Cell-Based qHTS for Inhibitors of the mTORC1 Signaling Pathway in MEF (Tsc2-/-, p53-/-) Cells (AID 2666).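 Further: percent of cells scored positive for phospho-rpS6 Ser235/236 immunostaining by imaging.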 The conditions noted are these: at 38.3 µM (top of the series). An excerpt: NIH Molecular Libraries Probe Production Centers Network [MLPCN]
NIH Chemical Genomics Center [NCGC]
Assay Submitter (PI): Blenis, John; Hoffman, Greg; Harvard University
NCGC Assay Overview: Thee mammalian target of rapamycin (mTOR) is an intracellular serine/threonine kinase Aberrant regulation of mTOR signaling plays a causative role in a number of human diseases, including cancer, benign tumors such as lymphangioleiomyomatosis (LAM) and Tuberous Sclerosis Complex (TSC), and metabolic diseases such as diabetes and obesity. This project aims to identify inhibitors of ribosomal protein S6 (rpS6) phosphorylation. The phosphorylation of rpS6 is a key event downstream of mTOR activation. The assay uses a phospho-specific antibody of phospho-rpS6 to detect inhibitors of mTOR activation. Mutations in the Tsc1 and Tsc2 genes are the underlying genetic lesions responsible for TSC, causing constitutive activation of the mTORC1 pathway and leading to profound effects on cell metabolism. Aberrant metabolism in cancer has recently received significant attention as a target to develop therapeutic agents in the treatment of cancer1. As Tsc2-/- cells have lost the ability to respond to energy and growth factor deprivation, these cells are unable to properly down regulate cellular biosynthetic processes in response to metabolic stress, and are thus extremely sensitive to glucose deprivation-induced death.2 A central goal of this project is to explore the unique cell survival and metabolic properties of cells with Tsc1 or Tsc2 by screening for compounds that selectively target the Tsc2-/- MEFs by screening both Tsc2-/- and WT MEF cell lines. We hope to better understand these aspects of TSC physiology in order to exploit them for therapeutic benefit.
NCGC IN Cell Assay Protocol:
For quantitative high throughput analysis of mTORC1 signaling, we developed a cell-based assay for immuno-fluorescence based detection of rpS6 phosphorylation on the Acumen Explorer that will be used a platform for the primary small molecule screen. Mouse embryonic fibroblasts (MEFs) are cultured in 1536-well plates using DMEM + 10% FBS. Twenty-four hrs after plating, test compounds (solubilized in DMSO) are delivered and incubated with the cells for 24 hrs at 37 degree Celsius. Following the incubation, media with compound is aspirated and the cells are fixed in 4% paraformaldehyde (PFA) containing PBS + 0.2% TX-100. Next, PFA is aspirated, cells are washed two times with PBS plus 0.2% TX-100 and the cells are blocked for 1 hr at room temperature (blocking buffer: LiCOR Blocking Buffer plus 0.2% TX-100). This is followed by aspiration and staining with Alexa-488 conjugated-phospho-rpS6 Ser235/236 antibody for 2 hours at room temperature (Cell Signaling Technology # 4803, 1:50 dilution in blocking buffer). Cells are washed two times with PBS plus 0.2% TX-100, and stained with 10 uM propidium iodide (PI) for 20-25 minutes for cell number measurement (1:500 dilution of Hoescht staining is also added for IN Cell imaging). Active wells which are selected (based on Acumen results) are imaged on the IN Cell 1000 (GE Healthcare) using the D360/40X and HQ480/40X excitation filters for the Hoechst and Alexa-488 cytoplasmic stains, respectively. The fluorescence emission filters used were HQ460/40M and HQ535/50M for the Hoechst and Alexa-488 cytoplasmic stains, respectively. The normalized phospho-S6 staining is calculated as the ratio of […] for the single concentration rapamycin control ([…] nM) and DMSO columns. […] Inhibition of the pathway is defined based on the normalized phospho-S6 intensity in rapamycin treated cells. Each treatment is reported as the % positive cells in the well, where thresholds are defined by selecting wells with the highest and lowest signal and differentiating between the % non-active and % active populations. […]
For the compound `COc1ccccc1N1CCN(CCN2C(=O)CC3(CCCC3)CC2=O)CC1`, the result was inactive.

`CCN(CC)CCNC(=O)c1ccc(NS(C)(=O)=O)cc1`: the result was inactive.

For `O=[N+]([O-])c1ccc(-c2nc(-c3ccc(F)cc3)c(-c3ccncc3)[nH]2)cc1`, the compound was classed as inactive.

As for `Nc1ncnc2n[nH]c(Nc3ccc(F)cc3)c12`, the compound was called inactive.

For the compound `O=C1NC(c2cccc([N+](=O)[O-])c2)=CCN1c1ccccc1O`, the outcome was inactive.

Turning to `C[N+](C)(C)CCO`, the compound was called inactive.

For `Clc1ccc2c(c1)N=C(N1CCNCC1)c1ccccc1N2`, the call was inactive.

In the case of `Cc1nn(-c2ccccc2)c(C)c1/C=N/N1CCN(Cc2ccccc2)CC1`, the outcome was inactive.

With `Brc1ccc([C@H]2CN3CCSC3=N2)cc1`, the outcome was inactive.

For the compound `N[C@@H](Cn1ccc(=O)c(O)c1)C(=O)O`, the call was inactive.

For the compound `O=C1NC(=O)/C(=C/c2ccc3c(c2)OC(F)(F)O3)S1`, the compound was classed as inactive.

In the case of `NC(N)=NCCCCN=C(N)N`, the compound was classed as inactive.

Turning to `CN(C)c1cc2c(Nc3ccc4c(cnn4Cc4ccccc4)c3)ncnc2cn1`, the outcome was inactive.

On to `COC(=O)C1=CO[C@@H](O)[C@@H]2C(CO)=CC[C@H]12`, for which the compound was called inactive.

In the case of `Cn1cnc2c(NCc3ccccc3)nc(NCCO)nc21`, the call was inactive.

For `CC(C)N(CCC(=O)c1ccc2ccccc2c1)Cc1ccccc1`, the outcome was inactive.
